A word on the AC50: it is the concentration at which the activity in the assay is half-maximal.

This note sets out measurements from PubChem BioAssay AID1851 (National Center for Advancing Translational Sciences (NCATS), 2009).

Hit rate of the full screen: of about 16,000 compounds, about 5,100 (32%) were called active. About 25% were inconclusive and are not listed. The call rests on the fitted dose curve; in most records, active means well fitted curve in the direction sought with a large enough effect; inconclusive means small, poorly fitted or top-dose-only effect, or effect the other way; inactive means no such curve, though single readings can be large or run the other way. The list shows a part of the results. Some structures have more than one record in an assay (separate samples or runs), and their calls can disagree.
On the % scale 0 is the no-effect control and ±100 the full control effect.

This experiment deals with Cytochrome P450 3A4 (Homo sapiens) (UniProt P08684). Nature of the experiment: Cytochrome panel assay with activity outcomes. The conditions noted are these: recombinant CYP, pro-luciferin dealkylation, luminescence, p450-cyp3a4; series mostly up to 57.1 µM.
Cytochrome P450 3A4 (Homo sapiens), sequence (P08684 whole entry, looked up): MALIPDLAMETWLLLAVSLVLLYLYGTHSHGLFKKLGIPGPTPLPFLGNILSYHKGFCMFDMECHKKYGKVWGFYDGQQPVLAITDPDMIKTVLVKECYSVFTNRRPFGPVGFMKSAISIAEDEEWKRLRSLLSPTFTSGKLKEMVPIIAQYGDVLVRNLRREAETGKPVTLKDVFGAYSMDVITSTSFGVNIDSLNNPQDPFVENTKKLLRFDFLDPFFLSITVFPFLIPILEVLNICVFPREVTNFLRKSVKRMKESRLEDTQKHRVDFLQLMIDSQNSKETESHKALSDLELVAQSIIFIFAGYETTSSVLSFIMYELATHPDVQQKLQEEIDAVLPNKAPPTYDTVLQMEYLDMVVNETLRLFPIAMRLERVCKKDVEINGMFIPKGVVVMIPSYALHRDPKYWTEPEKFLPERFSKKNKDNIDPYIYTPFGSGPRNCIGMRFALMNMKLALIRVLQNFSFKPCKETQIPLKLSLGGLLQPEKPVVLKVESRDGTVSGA
Consider `COc1ncc2nc(C)c(=O)n(CCC#N)c2n1`, for which the AC50 result was “inactive”. As for `Cc1ccc2ncc([N+](=O)[O-])n2c1`, the AC50 result is “inactive”. For `COc1ccc(Cc2c(N)nc(N)nc2N)cc1`, the AC50 result is “inactive”. With `O=C(O)CCC(=O)CCC(=O)c1ccccc1`, the AC50 entry is “inactive”. Take `COCCCNC(=O)CCC(=O)Nc1ccc2nc(N3CCOCC3)cc(C)c2c1`: the AC50 was 12.6 µM (active). Regarding `O=C1CC[C@H](NC(=O)c2ccccc2)C(=O)N1`, the activity, negative = inhibition is -12.3% [at 11.4 µM] (inactive). For `CN1CCN(c2ncnc3ccc(-c4ccc5c(c4)OCO5)cc23)CC1`, the AC50 is 7.94 µM (active). On the same count and under the same terms, the result for `CC(C)Cc1ccc([C@H](C)C(=O)O)cc1` reads “inactive”; that for `C[C@@H](C(=O)NCCc1c[nH]c2ccccc12)[C@H]1C[C@]1(C)[C@H](NC(=O)OCc1ccccc1)c1ccccc1`, 1.58 µM (active); that for `CCCCCOC(=O)c1c(N)n(CCOC)c2nc3ccccc3nc12`, 8.91 µM (active). `COc1ccc(/C=N/N(C(C)=O)c2nc(-c3ccc(C)cc3)cs2)cc1`: the AC50 result is “inactive”. Regarding `C[N+]1(C)C[C@@H](O)C[C@@H]1C(=O)[O-]`, the AC50 result is “inactive”. Turning to `CCOC(=O)N/N=C1/C[C@@H](O)[C@@H](O)[C@@H]2[C@@H]3C(=O)N(C(C)(C)C)C(=O)[C@H]3CC[C@@H]12`, the activity, negative = inhibition is -11.7% [at 11.4 µM] (inactive). With `COCC(=O)N1CCC2(CC1)CN(c1ccccn1)C2`, the AC50 result was “inactive”. Same read-out and setting: the same measure for `Cc1cccc(C)c1OC1(c2ccccc2)OC(=O)c2ccccc21` (configuration not stated): 8.91 µM (active); for `Cc1nc2nc(-c3ccc(Cl)cc3)nn2c(C)c1Cl`: “inactive”; for `O=C(Nc1c(C(=O)N2CCOCC2)cnn1-c1ccccc1)c1ccco1`: “inactive”. Still for that read-out and setting: the result for `C[C@@H](C(=O)Nc1ccc2ccccc2c1)[C@@H]1C[C@@]1(C)[C@@H](NC(=O)OCc1ccccc1)c1ccccc1` reads 7.94 µM (active); that for `CC(=O)N(/N=C/c1cccc(C)c1)c1nc(-c2ccc(Br)cc2)cs1`, “inactive”; that for `N#CCCn1c(=O)c(CCc2ccccc2)nc2cnc(Oc3ccccc3)nc21`, 2.51 µM (active). For `COc1cccc(-c2nnc3sc(-c4ccc(C)cc4)nn23)c1`, the AC50 is 7.94 µM (active). Turning to `COc1ccc2oc(=O)c(C(=O)Oc3ccc(NC(C)=O)cc3)cc2c1`, the AC50 entry is “inactive”. Still for that read-out and setting: the same measure for `CCOC(=O)C1=C(O)C(Nc2nccs2)(C(F)(F)F)N=C1C` (configuration not stated): 14.1 µM (active). For the compound `CN1CCC[C@@H](CC2c3ccccc3Sc3ccccc32)C1`, the activity, negative = inhibition is -7.59% [at 25.6 µM] (inactive). `CC(=O)Nc1ccc(S(=O)(=O)NC2(C(F)(F)F)NC(=O)N(c3ccc(Cl)cc3)C2=O)cc1` (configuration not stated): the AC50 result is “inactive”.

As to `O=C(CSc1nc2ccccc2s1)N1c2ccccc2Sc2ccccc21`, the AC50 is 11.2 µM (active). For the compound `CCOC(=O)c1c(C)nc2c(c1-c1ccc(OC)cc1)C(=O)CC(C)(C)C2`, the AC50 is 10 µM (active). Same read-out and setting: the result for `CCCNC(=S)Nc1ccc(Br)cc1` reads “inactive”; that for `Fc1ccc(Nc2ncncc2-c2ccccc2C(F)(F)F)cc1`, 0.398 µM (active); that for `CCOc1ccc(NCc2nnc(SCc3ccccc3Cl)n2-c2ccccc2)cc1`, 14.1 µM (active). Turning to `COc1ccc(-n2c(=O)c(-c3cn(C)c4ccccc34)nc3cnc(OC)nc32)cc1`, the AC50 is 1.58 µM (active). Regarding `N#Cc1c2n(c3c(=S)nc[nH]c13)CCCCC2`, the activity, negative = inhibition is 9.26% [at 2.29 µM] (inactive). As for `Cc1cccc(CNc2ccnc(-c3cccnc3)n2)c1`, the AC50 is 0.501 µM (active).

Regarding `COc1cc(/C=N\Nc2nc3ccccc3[nH]2)cc(OC)c1OC`, the activity, negative = inhibition is -13.5% [at 2.29 µM] (inactive).

As for `O=c1ccc(NS(=O)(=O)c2ccccc2)cn1Cc1ccc(Cl)c(Cl)c1`, the AC50 was 6.31 µM (active). Regarding `CCn1nccc1C(=O)Nc1nc2ccccc2n1CCN1CCCCC1`, the AC50 entry was “inactive”.

Take `Cn1nnnc1SCc1ccccc1[N+](=O)[O-]`: the activity, negative = inhibition was 3.46% [at 2.29 µM] (inactive). Take `COc1ccc(CCNC(=O)CCN2C(=O)COc3ccc(C)cc32)cc1OC`: the AC50 was 2.24 µM (active).

Turning to `CC(=O)N1CCN(S(=O)(=O)c2ccccc2)C1c1ccccc1` (configuration not stated), the AC50 is 11.2 µM (active). For `COc1ccc(CNC(=O)C(c2ccc(C)cc2)N(Cc2cccs2)C(=O)c2ccc3c(c2)OCCO3)cc1` (configuration not stated), the AC50 is 1 µM (active). As to `CCOC(=O)CSC1=C(C#N)C(C)C2=C(CCCC2=O)N1` (configuration not stated), the AC50 result was “inactive”.

Take `CCOC(=O)COc1cc(OCC(=O)OCC)c2c(=O)cc(-c3ccccc3)oc2c1`: the AC50 was 20 µM (active). Consider `COc1ccc(C(=O)N2CCC3(CCCN(C(=O)Nc4cccc(C#N)c4)C3)CC2)cc1`, for which the AC50 was 6.31 µM (active). Turning to `CO[C@@H]1COC(=O)[C@H]2CCCN2C(=O)[C@@H](C)COC(=O)CCC[C@H]1C`, the activity, negative = inhibition is -20.2% [at 11.4 µM] (inactive). For the compound `Brc1ccc(-c2nnc(-c3cccc(Br)c3)o2)cc1`, the AC50 entry was “inactive”. On to `O=C(Cn1cccc1C(=O)c1ccccc1)NCc1cccs1`, for which the AC50 was 10 µM (active). `COc1ccc(NC(=O)N2CC3(CCN(C(=O)c4c(C)noc4C)CC3)C2)cc1`: the AC50 result was “inactive”. Take `CCN1CCCC1CNC(=O)CCNC(=O)c1cc(OC)c(OC)c(OC)c1` (configuration not stated): the AC50 entry was “inactive”. On the same count and under the same terms, the result for `COc1cc(C2C(C(=O)OCCC#N)=C(C)NC3=C2S(=O)(=O)c2ccccc23)cc(OC)c1OC` (configuration not stated) reads 5.01 µM (active); that for `COC(=O)c1cc(=O)n(C2CC2)c(=NC2CC2)s1`, “inactive”.

`CSCC[C@@H]1NC(=O)C/C=C\[C@@H](C)COC(=O)[C@@H](C)COC1=O`: the activity, negative = inhibition is -21.5% [at 11.4 µM] (inactive). Take `CC(=O)OC[C@@H]1O[C@@H](O/N=C2/C[C@@H](O)[C@@H](O)[C@@H]3[C@@H]4C(=O)N(C5CCCCC5)C(=O)[C@H]4CC[C@H]23)[C@H](OC(C)=O)[C@H](OC(C)=O)[C@@H]1OC(C)=O`: the activity, negative = inhibition was -4% [at 11.4 µM] (inactive). On to `Cc1cc2nnc(SCC(=O)N3CCN(c4ccccc4)CC3)n2c(N)n1`, for which the AC50 was 14.1 µM (active). In the case of `CO[C@]1(NC(=O)CSCC#N)C(=O)N2C(C(=O)O)=C(CSc3nnnn3C)CS[C@H]21`, the AC50 entry is “inactive”. For `O=C(NC(=S)Nc1ccc(Br)cn1)c1cncc(Br)c1`, the activity, negative = inhibition was -24.4% [at 2.29 µM] (inactive).

Consider `Brc1ccc2ncnc(Nc3cccc4ccccc34)c2c1`, for which the activity, negative = inhibition is 20.8% [at 2.29 µM] (inactive). For the compound `COc1ccc(NC(=O)N2CCCC3(CCN(S(=O)(=O)c4ccccc4)CC3)C2)cc1`, the AC50 is 7.94 µM (active). In the case of `Clc1ccccc1-c1cncnc1NCc1cccs1`, the AC50 was 0.501 µM (active). For the compound `Cc1cc(Cl)nc2ccc(Cc3ccc4nc(Cl)cc(C)c4c3)cc12`, the concentration at half-maximal activity (AC50) was 3.16 µM (active). In the case of `Cc1ccc(NS(=O)(=O)c2cc(C(=O)N3CCc4ccccc4C3)ccc2Cl)cc1`, the AC50 is 1.26 µM (active). Turning to `CCOC(=O)C1=NNC2(c3ccc(Cl)cc3)C(=O)N(c3cc(C)cc(C)c3)C(=O)C12` (configuration not stated), the half-maximal activity concentration (AC50) was 2.24 µM (active). For `C[C@@]12CC(=O)[C@@H]3[C@@H](CCC4=CC(=O)CC[C@]43C)[C@@H]1CC=C2CC(=O)O`, the activity, negative = inhibition was -10.5% [at 11.4 µM] (inactive).

Consider `CC(=O)OC[C@@H]1O[C@@H](O/N=C2/C[C@@H](O)[C@@H](O)[C@@H]3[C@@H]4C(=O)N(C[C@@H]5CCCO5)C(=O)[C@H]4CC[C@H]23)[C@H](OC(C)=O)[C@H](OC(C)=O)[C@@H]1OC(C)=O`, for which the activity, negative = inhibition is -12.5% [at 11.4 µM] (inactive). Take `COc1ccc(CONS(=O)(=O)c2ccc(NC(C)=O)cc2)cc1Cl`: the AC50 is 3.16 µM (active). Consider `O=C(Nc1ccccc1)N1CCCC2(CCN(C(=O)c3cc(C(F)(F)F)cc(C(F)(F)F)c3)CC2)C1`, for which the AC50 is 15.8 µM (active). With `O=C(Nc1ccccc1)N1CCOCC1`, the AC50 entry was “inactive”. As for `CC1=NN(c2ccccc2)C(=O)/C1=C\N1CC(C)OC(C)C1` (configuration not stated), the AC50 result was “inactive”. Same read-out and setting: the result for `CCOc1ccc(C(=O)CN2CCN(S(=O)(=O)c3ccc(F)cc3)CC2)cc1` reads 6.31 µM (active). Take `Cc1ccc(S(=O)(=O)N[C@H]2COC(=O)CC=C[C@@H](C)[C@H]3C=C[C@H](O)[C@@H](COC(=O)CC=C[C@H]2C)O3)cc1`: the AC50 was 3.16 µM (active) and the activity, negative = inhibition was -9.33% [at 11.4 µM] (inactive). Regarding `Cc1ccc(S(=O)(=O)N[C@H]2COC(=O)[C@@H](Cc3ccccc3)NC(=O)[C@@H](C)COC(=O)C/C=C\[C@@H]2C)cc1`, the AC50 is 3.98 µM (active) and the activity, negative = inhibition is -7.89% [at 11.4 µM] (inactive).
